SMILES strings stand for the structures. Hit rate of the full screen: of about 360,000 compounds, about 610 (0.17%) were called active. Roughly 2% stayed inconclusive and do not appear here. Cut-off read from the data, not from the text of the source: active = inhibition above about 30%; inconclusive = no clear call, values can overlap the other calls; inactive = below that. Many of the other results were omitted from the sample, so actives are more common in it than they were.

The values below come from PubChem BioAssay AID588499 (NMMLSC, 2011).

The test system of the test is Botulinum neurotoxin type A light chain protease (Clostridium botulinum A str. ATCC 3502). Kind of test: BoNT/A light chain protease inhibitors, primary screen, biochemical, flow cytometry, MLPCN library (AID 588499). Note: plate controls were buffer without enzyme for full effect and enzyme alone for no effect. The settings on record: multiplex microsphere protease substrate cleavage, at 10 µM, active compounds read high.
Consider `CCCN(C(=O)CSc1nnnn1C)c1c(N)n(Cc2ccccc2)c(=O)[nH]c1=O`, for which the inhibition was -0.4% (inactive).

Turning to `O=C(NCc1ccc(Cl)cc1)C(=O)NCC1CCCN1S(=O)(=O)c1cccs1` (stereo not given), the inhibition is -1.5% (inactive).

For `COc1ccc(CCNC(=S)N2CCN(S(=O)(=O)c3ccc(F)cc3)CC2)cc1`, the inhibition was 0.6% (inactive).

Regarding `CCC(=O)N(C)C(c1ccccc1Cl)c1nnnn1-c1c(C)cccc1C` (stereo not given), the inhibition was -0.4% (inactive).

Consider `CCN(C(=O)Cc1c(C(=O)O)n(CC)c2ccccc12)c1ccccc1C`, for which the inhibition was -3.2% (inactive).

`Cc1ccc(C(=O)NCC(=O)OCC(=O)Nc2cccc(S(=O)(=O)N3CCCC3)c2)cc1C`: the inhibition was -0.4% (inactive).

As to `Cc1cc2cc(CNC(=O)c3cccs3)ccc2[nH]1`, the inhibition was 75.4% (active).

Regarding `CCOC(=O)c1cc2c(=O)n3ccccc3nc2n(CC(C)C)c1=NC(=O)c1c(-c2c(F)cccc2Cl)noc1C`, the inhibition is 60.3% (active).

`CC1(C(=O)Nc2cccc(Oc3ccccc3)c2)CCN1Cc1ccccc1Cl` (stereo not given): the inhibition is -0.1% (inactive).

Consider `Cc1cc(Br)ccc1NC(=O)CCCOc1cc(=O)n(C)c2ccccc12`, for which the inhibition was 0% (inactive).

With `O=C1CSC(c2cccc(F)c2)N1c1ccccc1F` (stereo not given), the inhibition is -0.9% (inactive).

On to `Cc1ccc(CNC(=O)C(=O)c2cn(CC(=O)N3CCCC3)c3ccccc23)cc1`, for which the inhibition was 0% (inactive).

Turning to `Cc1cccc(NC(=S)NCc2ccc3[nH]c4c(c3c2)CCCC4)c1`, the inhibition is 0.2% (inactive).

Regarding `CC(NCc1nc2ccccc2n1C)C12CC3CC(CC(C3)C1)C2` (stereo not given), the inhibition is 0% (inactive).

For the compound `O=C(OCC(=O)c1c[nH]c2ccccc12)c1cccc(O)c1`, the inhibition was 0.8% (inactive).

As to `Cc1ccc(C)c2[nH]c(=O)c(CCNC(=O)c3cccs3)cc12`, the inhibition is -0.5% (inactive).

Consider `CCOC(=O)C1=C(C)NC2=C(C(=O)CC(C)(C)C2)C1c1ccsc1` (stereo not given), for which the inhibition is 1.6% (inactive).

On to `Cc1ccccc1S(=O)(=O)NC(=O)C1(C)CCN1C(=O)C1(c2ccc(Cl)cc2)CC1` (stereo not given), for which the inhibition is -0.5% (inactive).

As to `COc1ccc(-c2[nH][nH]c(=O)c2NC(=O)c2ccc([N+](=O)[O-])cc2)cc1`, the inhibition is 0.1% (inactive).

As to `Cc1ccc(Cc2c(-c3ccco3)nc3ccc(Cl)cn23)cc1`, the inhibition is 4.3% (inactive).

In the case of `CN=c1scc(-c2cc(OC)ccc2OC)n1/N=C/c1c(C)[nH]c2ccccc12`, the inhibition is 7.7% (inactive).

As to `Cc1ccc(S(=O)(=O)N2CC[C@H]3[C@@H](C2)C(=O)C[C@@H](c2ccccc2)N3S(=O)(=O)c2ccc(C)cc2)cc1`, the inhibition is -0.4% (inactive).

On to `COc1ccc(C2CC(c3cccs3)=NN2C(=O)CSc2nncs2)cc1OC` (stereo not given), for which the inhibition was 0.2% (inactive).

On to `Cc1ccc(C)c(NC(=O)CN(C)C(=O)COc2ccc3ccccc3c2)c1`, for which the inhibition is -0.4% (inactive).

As for `CCN(CC)C(=O)CSC1c2ccccc2C(=O)N1c1ccccc1` (stereo not given), the inhibition was -1.6% (inactive).

As for `O=S1(=O)CC(N2CCSCC2)CN1Cc1cn(Cc2cccc(Cl)c2)nn1` (stereo not given), the inhibition is 0.5% (inactive).

On to `O=c1cnnc(Nc2ccccc2F)[nH]1`, for which the inhibition was -1.3% (inactive).

Turning to `COC(=O)c1ccc2nc(-c3ccc(C)cc3)c(Cc3ccc(OC)cc3C)n2c1`, the inhibition was 0.7% (inactive).

As to `Cc1ccc(CCn2c3c(c4ccccc42)CN(C)CC3)cn1`, the inhibition was 1.5% (inactive).

As for `O=C(O)C(c1ccccc1)N1C(=O)/C(=C\c2ccc(-c3cccc(Cl)c3)o2)SC1=S` (stereo not given), the inhibition is 39.3% (active).

`Cc1cc(-c2nnc(CCC(=O)NC(c3ccccc3)c3ccccc3)o2)no1`: the inhibition was 0.3% (inactive).

`CCCSc1nc2sc3c(c2c(=O)n1-c1ccc(OC)cc1)CCN(C)C3`: the inhibition was 49.9% (active).

On to `CCOC(=O)C1CCN(C(=O)CN2C(=O)c3cccnc3Oc3ccc(C)cc32)CC1`, for which the inhibition is -1% (inactive).

On to `COC(=O)c1ccc(CNC(=O)c2ccc(S(=O)(=O)N3CCCCCC3)cc2)cc1`, for which the inhibition was 0.1% (inactive).

Turning to `COc1ccc(/C=C/C(=O)c2c(O)cc(OC)cc2OC)cc1`, the inhibition was -0.9% (inactive).

With `Nc1ncnc2c1cnn2C1CC(O)C(CO)O1` (stereo not given), the inhibition was 0.6% (inactive).

For `COc1ccc(NC(=O)NN2CCN(C)CC2)c(OC)c1`, the inhibition was -3.1% (inactive).

With `COc1ccc([C@H]2N[C@]3(CCCN(Cc4ccco4)C3=O)[C@H]3C(=O)N(C)C(=O)[C@@H]23)cc1`, the inhibition is -0.4% (inactive).

As for `CCOc1ccc(NC(=S)N2CCCCCC2)cc1`, the inhibition was 0% (inactive).

As to `COC(=O)c1ccc(CN2CCCC(C(=O)Nc3cccc(-n4cnnn4)c3)C2)cc1` (stereo not given), the inhibition was -3.3% (inactive).

For the compound `CCOCCCNC(=O)c1cn(CC(C)C)c(=O)c2c1c1ccccc1n2C`, the inhibition was 2.4% (inactive).

As to `O=C(c1c(Cl)nc2sccn12)N1CCCc2ccccc21`, the inhibition was 0% (inactive).

As to `Cc1[nH]c2ccccc2c1/C=N/NC(=O)CNC(=O)c1ccc2c(c1)OCO2`, the inhibition is 0.6% (inactive).

Regarding `COc1cc(C(=O)NCc2ccc3c(c2)cc(C)n3C)cc(OC)c1OC`, the inhibition was 74.1% (active).

For `CC(C(=O)Nc1ccc(O)c(C(=O)O)c1)N1C(=O)/C(=C/c2cccs2)SC1=S` (stereo not given), the inhibition was 2% (inactive).

`NS(=O)(=O)c1ccc(-c2ccc(/C=C3\SC(=O)NC3=O)o2)cc1`: the inhibition was 0.3% (inactive).

With `Nc1nonc1-n1nnc(C(=O)N/N=C/c2cc(Br)ccc2O)c1CSC1=NCCS1`, the inhibition is 0.6% (inactive).

For the compound `CC(C)CN(C(=O)CN1CCN(S(=O)(=O)c2ccccc2)CC1)c1c(N)n(CC(C)C)c(=O)[nH]c1=O`, the inhibition was -2.5% (inactive).

`CCN1/C(=C\c2ccc3ccccc3[n+]2CC)Sc2cc(C)ccc21`: the inhibition is 71.1% (active).

With `CCCOc1cccc(C(=O)Nc2ccccc2C(=O)N2CCN(C)CC2)c1`, the inhibition was -2.3% (inactive).

In the case of `COC(=O)c1c(NC(=O)COC(=O)[C@@H](NS(=O)(=O)c2ccccc2)C(C)C)sc2c1CCC2`, the inhibition was -0.3% (inactive).

Turning to `COc1cc(/C=C2\SC(=S)N(Nc3ncc(C(F)(F)F)cc3Cl)C2=O)cc(OC)c1OC`, the inhibition is 82.7% (active).

On to `Cc1cc(C(C)(C)C)oc1C(=O)N(CC(=O)NC1CCCC1)Cc1ccc(Cl)cc1`, for which the inhibition is -0.3% (inactive).

As for `Cc1cccc2cc3c(N)c(C(=O)N4CCCc5ccccc54)sc3nc12`, the inhibition was 54.5% (active).

With `COC1=NC2=NCCN2C(OC)=N1`, the inhibition was -0.5% (inactive).
